These results are taken from PubChem BioAssay (NCATS).

Assay [1] in a line: qHTS of pediatric cancer cell lines to identify multiple opportunities for drug repurposing: Primary screen for BT-37 cells (AID 1347094). In short, it runs like this:
(§1)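 Primary screen of approved and investigational compounds on cells in growth media at 37 degrees C, 5% CO2. MIPE set at 11-point and NPC set at 8-point dilutions; viability scored by ATP-based luminescence at 48 hours.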

Assay [2] is described as follows: qHTS of pediatric cancer cell lines to identify multiple opportunities for drug repurposing: Primary screen for NB-EBc1 cells (AID 1347095). In short, it runs like this: as §1
On the technique in general: qHTS replaces the single test concentration by a dilution series.

The nature of assay [3]: qHTS of pediatric cancer cell lines to identify multiple opportunities for drug repurposing: Primary screen for U-2 OS cells (AID 1347096). Further: nearly all actives have a fitted effect of over 50% in size. The gist of the method:
(§2)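 Cells (500-1,000/well) rested 5 h, then received compounds for 48 h; metabolically active cells were measured by CellTiter-Glo luminescence. Final concentrations spanned up to 46 µM (MIPE, 11-point) or 0.59 nM-46 µM (NPC, 8-point) in primary screens, 11-point in follow-ups.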

The nature of assay [4]: qHTS of pediatric cancer cell lines to identify multiple opportunities for drug repurposing: Primary screen for Saos-2 cells (AID 1347097). Further: nearly all actives have a fitted effect of over 40% in size. In short, it runs like this:
as §1

Assay [5] is described as follows: qHTS of pediatric cancer cell lines to identify multiple opportunities for drug repurposing: Primary screen for SK-N-SH cells (AID 1347098). Further: nearly all actives have a fitted effect of over 65% in size. The gist of the method:
as §2

Assay [6] is described as follows: qHTS of pediatric cancer cell lines to identify multiple opportunities for drug repurposing: Primary screen for NB1643 cells (AID 1347099). Further: nearly all actives have a fitted effect of over 50% in size. In short, it runs like this:
as §1

Assay [7] is described as follows: qHTS of pediatric cancer cell lines to identify multiple opportunities for drug repurposing: Primary screen for LAN-5 cells (AID 1347100). The gist of the method: as §2
The nature of assay [8]: qHTS of pediatric cancer cell lines to identify multiple opportunities for drug repurposing: Primary screen for BT-12 cells (AID 1347101). Further: nearly all actives have a fitted effect of over 25% in size. The gist of the method:
as §2

Assay [9] can be described thus: qHTS of pediatric cancer cell lines to identify multiple opportunities for drug repurposing: Primary screen for Rh18 cells (AID 1347102). Further: nearly all actives have a fitted effect of over 65% in size. The gist of the method: as §2
The nature of assay [10]: qHTS of pediatric cancer cell lines to identify multiple opportunities for drug repurposing: Primary screen for OHS-50 cells (AID 1347103). Further: nearly all actives have a fitted effect of over 40% in size. The gist of the method:
as §2

Assay [11] is described as follows: qHTS of pediatric cancer cell lines to identify multiple opportunities for drug repurposing: Primary screen for RD cells (AID 1347104). Further: nearly all actives have a fitted effect of over 55% in size. The gist of the method: as §1
Assay [12] can be described thus: qHTS of pediatric cancer cell lines to identify multiple opportunities for drug repurposing: Primary screen for MG 63 (6-TG R) cells (AID 1347105). Further: nearly all actives have a fitted effect of over 50% in size. In short, it runs like this:
as §1

Assay [13] can be described thus: qHTS of pediatric cancer cell lines to identify multiple opportunities for drug repurposing: Primary screen for control Hh wild type fibroblast cells (AID 1347106). Further: nearly all actives have a fitted effect of over 55% in size. The gist of the method: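 Cells (500-1,000/well) in growth media were settled 5 h at 37 degrees C, then given compounds for 48 h. Viability was read as CellTiter-Glo luminescence. Primary runs used MIPE at 11 points (0.78 nM-46 µM) and NPC at 8 points (0.59 nM-46 µM); follow-ups used 11 points.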

Assay [14] in a line: qHTS of pediatric cancer cell lines to identify multiple opportunities for drug repurposing: Primary screen for Rh30 cells (AID 1347107). Further: nearly all actives have a fitted effect of over 75% in size. The gist of the method:
as §2

Assay [15] is described as follows: qHTS of pediatric cancer cell lines to identify multiple opportunities for drug repurposing: Primary screen for Rh41 cells (AID 1347108). Further: nearly all actives have a fitted effect of over 70% in size. In short, it runs like this:
as §1

Assay [16] can be described thus: qHTS of pediatric cancer cell lines to identify multiple opportunities for drug repurposing: Confirmatory screen for NB1643 cells (AID 1347109). Further: nearly all actives have a fitted effect of over 45% in size. The gist of the method:
as §2

A short description of assay [17]: qHTS of pediatric cancer cell lines to identify multiple opportunities for drug repurposing: Confirmatory screen for A673 cells (AID 1347110).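 Further: cells exposed to compound for 48 h before the viability read; nearly all actives have a fitted effect of over 65% in size.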 In short, it runs like this: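 qHTS titration format: primary MIPE 0.78 nM-46 µM (11 pts), NPC 0.59 nM-46 µM; confirmation 11 pts. 48 h, CTG luminescence.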
Assay [18] is described as follows: qHTS of pediatric cancer cell lines to identify multiple opportunities for drug repurposing: Confirmatory screen for SK-N-MC cells (AID 1347111).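 Further: cells exposed to compound for 48 h before the readout; nearly all actives have a fitted effect of over 70% in size.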 The gist of the method: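 Seed 500-1,000 cells/well; rest 5 h at 37 degrees C. Pin-transfer compounds, 11-point titration. Incubate 48 h. Add CellTiter-Glo, 15 min RT, read luminescence.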
A short description of assay [19]: qHTS of pediatric cancer cell lines to identify multiple opportunities for drug repurposing: Confirmatory screen for BT-12 cells (AID 1347112). Further: nearly all actives have a fitted effect of over 55% in size. The gist of the method:
as §2

A short description of assay [20]: qHTS of pediatric cancer cell lines to identify multiple opportunities for drug repurposing: Confirmatory screen for LAN-5 cells (AID 1347113). Further: nearly all actives have a fitted effect of over 65% in size. The gist of the method:
as §2

SMILES strings stand for the structures. Results filed as inconclusive are left out. The source made the active and inactive calls. The call rests on the fitted dose curve; in most records, active means well fitted curve in the direction sought with a large enough effect; inconclusive means small, poorly fitted or top-dose-only effect, or another doubt; inactive means no such curve, though single readings can be large; an effect the other way counts as inactive or inconclusive.
Potency means the concentration at half of the fitted maximal effect.

Consider `C=C1C(=O)[C@@]23C(CC[C@@H]1[C@H]2O)[C@@]12CO[C@]3(O)[C@@H](O)[C@@H]1C(C)(C)CC[C@@H]2O` (some centres undefined), for which the Potency in assay [1] is 27.3 µM (active); in assay [2] it was 2.09 µM (active); in [3] it was 14.8 µM (active); in [4], 4.69 µM (active); in assay [5] it was 15.2 µM (active); in assay [6] it was 1.48 µM (active). Moreover, the Potency in assay [7] is 1.66 µM (active); in assay [8] it was 3.43 µM (active); in assay [9], 9.35 µM (active); in [10] it was 9.68 µM (active); in assay [11], 9.35 µM (active); in assay [12], 4.69 µM (active). Further, the Potency in [14] was 7.43 µM (active); in [15] it was 4.69 µM (active); in assay [16], 4.14 µM (active); in assay [17], 9.27 µM (active); in [18], 4.65 µM (active); in assay [19], 7.37 µM (active). Besides, in assay [20], the Potency is 4.14 µM (active). For the same molecule, the Potency result in assay [13] is “inactive”.

In the case of `O=C(NC1CCOCC1)c1ccc(-c2cc(-c3cn[nH]c3-c3ccccn3)ccn2)cc1`, the Potency result in assay [1], in assay [2], in assay [3], in assay [4], in assay [5] and in assay [6] was “inactive” in each case. Besides, the Potency entry in [8], in [9], in assay [10], in assay [11], in assay [13] and in assay [14] was “inactive” throughout. In addition, the Potency result in assay [15] is “inactive”.

Turning to `CN(C)CCC(c1ccccc1)c1ccccn1` (centres undefined), the Potency entry in [1], in assay [2], in [3], in assay [4], in [5] and in assay [6] was “inactive” throughout. The Potency entry in assay [8], in assay [9], in [10], in assay [11], in assay [12] and in assay [13] was “inactive” in each case. In addition, the Potency result in assay [14] and in assay [15] was “inactive” each time.

With `NC1=N[C@@]2(c3cc(NC(=O)c4ccc(F)cn4)ccc3F)COC[C@@H]2CS1`, the Potency in assay [1] was 0.122 µM (active); in [2], 1.87 µM (active); in assay [4] it was 0.372 µM (active); in assay [7], 0.132 µM (active); in assay [8] it was 0.153 µM (active); in [10], 0.137 µM (active). In addition, the results for the Potency in [12] and in assay [15] were 23.5 µM (active) and 18.7 µM (active), respectively. The Potency entry in assay [3], in assay [6], in assay [9], in assay [13], in assay [14] and in assay [16] was “inactive” in each case. For the same molecule, the Potency result in [17], in assay [19] and in assay [20] was “inactive” each time.

Consider `NS(=O)(=O)c1cccc2c1C(=O)c1cccc(O)c1C2=O`, for which the Potency was 0.432 µM (active) in assay [1]; 0.833 µM (active) in assay [2]; 0.59 µM (active) in [3]; 0.264 µM (active) in [4]; 30.4 µM (active) in assay [5]; 1.05 µM (active) in [6]. Moreover, the Potency is 1.05 µM (active) in assay [7]; 0.273 µM (active) in assay [8]; 0.743 µM (active) in assay [9]; 0.769 µM (active) in assay [10]; 0.526 µM (active) in [11]; 2.35 µM (active) in [12]. The Potency in [14] is 2.35 µM (active); in assay [16] it was 2.93 µM (active); in assay [17], 2.33 µM (active); in [18], 2.93 µM (active); in [19] it was 1.04 µM (active); in assay [20], 1.85 µM (active).

Take `Cc1nc(N)sc1-c1ccnc(Nc2ccc(N3CCOCC3)cc2)n1`: the Potency in [1] is 24.3 µM (active); in assay [2], 23.5 µM (active); in assay [3], 18.7 µM (active); in assay [4], 11.8 µM (active); in assay [5] it was 6.81 µM (active); in assay [6] it was 9.35 µM (active). Moreover, the Potency in assay [7] was 0.332 µM (active); in [8], 24.3 µM (active); in assay [9], 16.6 µM (active); in assay [10], 3.85 µM (active); in [11] it was 20.9 µM (active); in assay [12], 5.9 µM (active). In addition, the Potency in assay [13] was 16.6 µM (active).

Turning to `CCN(CC)CCOC(=O)c1ccc(N)cc1`, the Potency entry in assay [1], in [2], in assay [3], in assay [4], in assay [6] and in assay [7] was “inactive” in each case. For the same molecule, the Potency result in [8], in assay [9], in [10], in [11], in assay [12] and in assay [13] was “inactive” throughout. In [14], the Potency result is “inactive”.

For the molecule `O=c1[nH]cnc2c1ncn2[C@H]1CC[C@@H](CO)O1`, the Potency result in [1], in assay [2], in assay [3], in assay [4], in [7] and in [8] was “inactive” each time. The Potency entry in assay [9], in assay [10], in assay [11], in [12], in assay [13] and in [14] was “inactive” each time. Moreover, the Potency entry in assay [16], in assay [17] and in [19] was “inactive” each time.

As to `CN(C)CCC=C1c2ccccc2COc2ccc(CC(=O)O)cc21`, the Potency result in [1], in assay [2], in assay [3], in assay [4], in assay [7] and in [8] was “inactive” throughout. For the same molecule, the Potency entry in [9], in [10] and in [13] was “inactive” each time.

For `CC#CCn1c(N2CCC[C@@H](N)C2)nc2c1c(=O)n(Cc1nc(C)c3ccccc3n1)c(=O)n2C`, the Potency entry in assay [1], in assay [2], in assay [3], in assay [7], in assay [8] and in assay [9] was “inactive” each time. In addition, the Potency result in assay [10], in assay [12] and in assay [13] was “inactive” each time.

On to `CC(C)(C)OC(=O)N[C@H]1CCCCCC=C[C@@H]2C[C@@]2(C(=O)NS(=O)(=O)C2CC2)NC(=O)[C@@H]2C[C@@H](OC(=O)N3Cc4cccc(F)c4C3)CN2C1=O`, for which the Potency result in assay [1], in assay [2], in assay [3], in assay [5], in assay [6] and in [7] was “inactive” each time. Also, the Potency result in assay [8], in [9], in assay [10], in [11], in assay [12] and in assay [13] was “inactive” each time. In addition, the Potency entry in assay [14] is “inactive”.

For `NC(=O)c1cccc(-c2cc(Nc3ccc(OC(F)(F)F)cc3)ncn2)c1`, the Potency result in [1], in assay [2], in assay [3], in assay [5], in assay [6] and in assay [9] was “inactive” throughout. Also, the Potency entry in [11], in assay [12], in assay [13] and in assay [15] was “inactive” throughout.

For the molecule `CC(C)(Cc1ccc2ccccc2c1)NC[C@@H](O)COc1cccc(Cl)c1C#N`, the Potency in assay [1] was 19.3 µM (active); in [2], 2.35 µM (active); in [7] it was 18.7 µM (active). The Potency result in assay [3], in assay [4], in assay [9], in [10], in assay [11] and in assay [13] was “inactive” in each case. The Potency result in [14] is “inactive”.
